From PubChem BioAssay (Tox21)
Inconclusive results are not listed. Activity calls are given as the source filed them. Unless noted, calls follow the shape of the dose curve; as a rule, active = well fitted curve in the direction sought with a large enough effect in the repeat runs; inconclusive = weak or mixed curves; inactive = no such curve, though single readings can be large; an effect the other way counts as inactive or inconclusive.

Columns and labels:
[1] = qHTS assay to identify small molecule agonists of the peroxisome proliferator-activated receptor delta (PPARd) signaling pathway - cell viability counter screen (AID 743211); also: nearly all actives have a fitted effect of over 55% in size
How it was run: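 Viability of GeneBLAzer PPARd UAS-bla HEK293H cells was assessed after 17 h compound incubation at 37C, using CellTiter-Glo reagent added after the reporter read and luminescence recorded 30 min later.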

[2] = target: Peroxisome proliferator-activated receptor delta (Homo sapiens) (UniProt Q03181); assay: qHTS assay to identify small molecule agonists of the peroxisome proliferator-activated receptor delta (PPARd) signaling pathway (AID 743212; calls by dose curve;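 also: HEK293H cells with PPARd UAS beta-lactamase reporter GeneBLAzer system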)
How it was run: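 Beta-lactamase reporter read by fluorescence (LiveBLAzer B/G FRET, 2 h, room temperature). Test agents, in DMSO, incubated at 37 C with PPARd-bla HEK293H cells.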

[3] = target: Bile acid receptor (Homo sapiens) (UniProt Q96RI1); assay: qHTS assay to identify small molecule antagonists of the farnesoid-X-receptor (FXR) signaling pathway (AID 743217; active = well fitted inhibition curve with a large enough effect in the signal ratio in the repeat runs, not every such curve was filed as active; the % refers to the signal ratio)
How it was run: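 Antagonist mode: chenodeoxycholic acid at 50 uM final stimulates a UAS-driven beta-lactamase reporter in HEK 293T FXR-bla cells during 16 h, 37C compound exposure. Read-out is FRET substrate fluorescence after 2 h at room temperature.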

[4] = qHTS assay to identify small molecule agonists of the farnesoid-X-receptor (FXR) signaling pathway - cell viability counter screen (AID 743218); also: nearly all actives have a fitted effect of over 45% in size; also: potency is read from the fitted curve at half-maximal effect
How it was run: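 Viability counter screen in the same wells: CellTiter-Glo luminescence, 30 min room-temperature incubation, measured after the beta-lactamase read. Cells were GeneBLAzer FXR-UAS-bla HEK 293T, compound-treated 16 h at 37C.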

[5] = target: Bile acid receptor (Homo sapiens) (UniProt Q96RI1); assay: qHTS assay to identify small molecule agonists of the farnesoid-X-receptor (FXR) signaling pathway (AID 743220; active = well fitted activation curve with a large enough effect in the signal ratio in the repeat runs, not every such curve was filed as active; the % refers to the signal ratio)
How it was run: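 FXR-UAS-bla HEK 293T cells carrying a UAS-driven beta-lactamase reporter were plated for 5 h at 37C/5% CO2, then exposed to DMSO-dissolved Tox21 10K compounds for 16 h at 37C. A LiveBLAzer B/G FRET substrate was loaded for 2 h at room temperature before fluorescence reading.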

[6] = qHTS assay to identify small molecule antagonists of the farnesoid-X-receptor (FXR) signaling pathway - cell viability counter screen (AID 743221; active = well fitted cell-killing curve with a large enough effect in the repeat runs, not every such curve was filed as active; also: nearly all actives have a fitted effect of over 50% in size; also: potency is read from the fitted curve at half-maximal effect)
How it was run: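 Quantitative HTS of the Tox21 10K library run in parallel with the beta-lactamase reporter read. HEK 293T cells carrying a UAS-driven bla reporter got compound and 50 uM CDCA (final) for 16 h; ATP-based luminescence followed.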

[7] = target: Vitamin D3 receptor (Homo sapiens) (UniProt P11473); assay: qHTS assay to identify small molecule agonists of the vitamin D receptor (VDR) signaling pathway (AID 743222; calls by dose curve)
How it was run: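 Agonist mode, beta-lactamase reporter: fluorescence from LiveBLAzer B/G FRET substrate (2 h, room temperature) read after 16 h compound treatment at 37 C of VDR-bla cells, which were pre-incubated 4 h after seeding.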

[8] = target: Vitamin D3 receptor (Homo sapiens) (UniProt P11473); assay: qHTS assay to identify small molecule antagonists of the vitamin D receptor (VDR) signaling pathway (AID 743223; active = well fitted inhibition curve with a large enough effect in the signal ratio in the repeat runs, not every such curve was filed as active; the % refers to the signal ratio)
How it was run: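 Fluorescence from LiveBLAzer B/G FRET substrate, read after 2 h at room temperature, reflects beta-lactamase reporter activity in VDR-bla cells treated 16 h at 37C with compounds and agonist 1alpha,25-dihydroxyvitamin D3 (3 nM final).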

[9] = qHTS assay to identify small molecule agonists of the vitamin D receptor (VDR) signaling pathway - cell viability counter screen (AID 743224); also: series mostly up to about 63 µM; nearly all actives have a fitted effect of over 50% in size
How it was run: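 Counter screen run in the same wells as the VDR-bla reporter assay: CellTiter-Glo luminescence, 30 min at room temperature, after 16 h compound treatment at 37C of cells pre-plated for 4 h.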

[10] = qHTS assay to identify small molecule antagonists of the vitamin D receptor (VDR) signaling pathway - cell viability counter screen (AID 743225); also: nearly all actives have a fitted effect of over 50% in size
How it was run: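 Cells (VDR-UAS-bla HEK 293T) are plated, rested 4 h at 37C, dosed with compound and 3 nM final 1-alpha,25-dihydroxy vitamin D3, and incubated 16 h. Viability is taken from CellTiter-Glo luminescence in the reporter wells.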

[11] = qHTS assay to identify small molecule agonists of the NFkB signaling pathway - cell viability counter screen (AID 1159515; calls by dose curve; also: series mostly up to about 61 µM; nearly all actives have a fitted effect of over 55% in size)
How it was run: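 Read by CellTiter-Glo luminescence (30 min, room temperature) in the wells also used for the beta-lactamase FRET read. ME-180 NFkB-bla cells at 2,000 per well were plated overnight, then exposed to compound for 5 hr at 37 C.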

[12] = qHTS assay to identify small molecule agonists of the endoplasmic reticulum stress response signaling pathway (AID 1159516; active = well fitted activation curve with a large enough effect in the signal ratio in the repeat runs, not every such curve was filed as active; the % refers to the signal ratio)
How it was run: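 Ratiometric FRET readout (405 nm excitation; 460 and 530 nm emission) of a beta-lactamase gene driven by the ER stress response element, after 2 hr substrate loading. HeLa ESRE-bla cells were seeded overnight and treated with compounds for only 5 hr at 37 C.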

[13] = qHTS assay to identify small molecule agonists of the endoplasmic reticulum stress response signaling pathway - cell viability counter screen (AID 1159517; calls by dose curve; also: series mostly up to about 61 µM; nearly all actives have a fitted effect of over 50% in size)
How it was run: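 Cytotoxicity of test compounds toward ESRE-bla HeLa cells was assessed after 5 hr exposure. The luminescent CellTiter-Glo signal was measured 30 min after reagent addition.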

[14] = qHTS assay to identify small molecule antagonists of the retinoid-related orphan receptor gamma (ROR-gamma) signaling pathway - cell viability counter screen (AID 1159520); also: nearly all actives have a fitted effect of over 50% in size; also: potency is read from the fitted curve at half-maximal effect
How it was run: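 Tet-on ROR gamma CHO cells (1,000/well) were plated 4 hr, given compounds in DMSO for 2 hr at 37 C, then induced with 1 uM final doxycycline for 16 hr. Viability was read as ATP by CellTiter-Glo luminescence after 30 min.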

[15] = qHTS assay to identify small molecule agonists of the AP-1 signaling pathway - cell viability counter screen (AID 1159525; calls by dose curve; also: nearly all actives have a fitted effect of over 55% in size)
How it was run: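 Each titration point was normalised to DMSO and tetra n-octyl ammonium bromide controls. The read was Cell Titer Glo luminescence after 30 min at RT, following 5 h compound exposure of ME-180 AP-1-bla cells at 37 °C.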

[16] = qHTS assay to identify small molecule antagonists of the peroxisome proliferator-activated receptor delta (PPARd) signaling pathway - cell viability counter screen (AID 743213); also: nearly all actives have a fitted effect of over 50% in size
How it was run: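 Viability counter-screen, qHTS format: PPARd-bla HEK293H, L165041 300 nM final, 17 h compound exposure at 37 C, CellTiter-Glo luminescence after 30 min RT.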

[17] = target: Nuclear receptor ROR-gamma (Homo sapiens) (UniProt P51449); assay: qHTS assay to identify small molecule antagonists of the retinoid-related orphan receptor gamma (ROR-gamma) signaling pathway (AID 1159521)
How it was run: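 RORγ antagonism is scored from reduced reporter luminescence in Tet-on CHO cells. Induction used 1 uM final doxycycline hyclate for 16 h at 37 C, following a 2 h compound exposure.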

[18] = qHTS assay to identify small molecule agonists of the AP-1 signaling pathway (AID 1159526; calls by dose curve)
[19] = target: Peroxisome proliferator-activated receptor delta (Homo sapiens) (UniProt Q03181); assay: qHTS assay to identify small molecule antagonists of the peroxisome proliferator-activated receptor delta (PPARd) signaling pathway (AID 743215; active = well fitted inhibition curve with a large enough effect in the signal ratio in the repeat runs, not every such curve was filed as active; the % refers to the signal ratio;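 also: cells stimulated with agonist L165041 at 300 nM final during compound exposure; series mostly up to about 62 µM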)
How it was run: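 Agonist L165041 (300 nM final) added with compound to PPARd-bla HEK293H UAS-bla reporter cells; 17 h incubation at 37 C. Read-out: LiveBLAzer FRET substrate, 2 h at room temperature, fluorescence intensity.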

Measured: Potency

Bile acid receptor (Homo sapiens), sequence (Q96RI1 whole entry, looked up): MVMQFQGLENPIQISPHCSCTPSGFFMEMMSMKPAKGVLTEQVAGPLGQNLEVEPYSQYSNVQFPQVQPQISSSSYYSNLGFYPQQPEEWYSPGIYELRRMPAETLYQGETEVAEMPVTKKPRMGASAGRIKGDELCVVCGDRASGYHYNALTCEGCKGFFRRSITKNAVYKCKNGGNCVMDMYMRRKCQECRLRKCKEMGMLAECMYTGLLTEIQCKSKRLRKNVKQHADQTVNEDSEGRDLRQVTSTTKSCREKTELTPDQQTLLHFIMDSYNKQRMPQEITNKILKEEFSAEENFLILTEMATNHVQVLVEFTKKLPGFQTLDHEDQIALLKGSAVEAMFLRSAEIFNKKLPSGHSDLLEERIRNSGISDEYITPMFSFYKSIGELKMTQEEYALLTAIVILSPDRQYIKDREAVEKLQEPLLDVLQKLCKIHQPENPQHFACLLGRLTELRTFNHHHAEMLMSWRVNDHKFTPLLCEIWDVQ
Peroxisome proliferator-activated receptor delta (Homo sapiens), sequence (Q03181 whole entry, looked up): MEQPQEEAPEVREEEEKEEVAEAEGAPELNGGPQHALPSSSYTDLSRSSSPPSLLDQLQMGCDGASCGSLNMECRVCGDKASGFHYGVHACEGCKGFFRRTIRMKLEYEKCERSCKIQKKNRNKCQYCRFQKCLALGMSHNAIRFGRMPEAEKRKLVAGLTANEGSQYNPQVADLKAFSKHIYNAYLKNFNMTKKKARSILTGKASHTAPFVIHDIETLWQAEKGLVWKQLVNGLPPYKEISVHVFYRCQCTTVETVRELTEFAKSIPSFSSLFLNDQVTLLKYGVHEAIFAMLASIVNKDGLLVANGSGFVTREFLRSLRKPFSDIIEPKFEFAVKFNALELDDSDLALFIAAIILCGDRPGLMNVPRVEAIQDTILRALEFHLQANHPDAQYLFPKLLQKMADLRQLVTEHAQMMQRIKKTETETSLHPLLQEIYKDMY
Vitamin D3 receptor (Homo sapiens), sequence (P11473 whole entry, looked up): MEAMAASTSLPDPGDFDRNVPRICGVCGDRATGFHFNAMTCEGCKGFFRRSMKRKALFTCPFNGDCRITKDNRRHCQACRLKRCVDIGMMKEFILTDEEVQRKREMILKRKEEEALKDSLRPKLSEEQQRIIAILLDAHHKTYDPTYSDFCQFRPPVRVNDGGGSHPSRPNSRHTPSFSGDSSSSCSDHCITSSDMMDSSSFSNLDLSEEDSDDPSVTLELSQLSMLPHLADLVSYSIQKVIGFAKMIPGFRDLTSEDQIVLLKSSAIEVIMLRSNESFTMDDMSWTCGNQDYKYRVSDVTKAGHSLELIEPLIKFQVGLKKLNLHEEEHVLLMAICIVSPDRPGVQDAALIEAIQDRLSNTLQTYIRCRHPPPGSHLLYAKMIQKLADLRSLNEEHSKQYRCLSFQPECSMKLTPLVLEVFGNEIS

CC(=O)[C@H]1CC[C@H]2[C@@H]3C[C@H](C)C4=CC(=O)CC[C@]4(C)[C@H]3[C@@H](O)C[C@]12C
not listed: [16] | [17] | [18] | [19]
inactive: all other assays above

O=C(O)c1cccnc1C(=O)O
inactive: [1] | [16] | [4] | [6] | [9] | [11] | [12] | [14] | [17] | [18]

CCOc1cc(N)c(Cl)cc1C(=O)NCC1CN(Cc2ccc(F)cc2)CCO1 (stereo unspecified)
not listed: [3] | [4] | [10] | [16] | [17]
inactive: all other assays above

O=C(NCCCN1CCOCC1)c1ccc(Cl)cc1
not listed: [3] | [5] | [17]
inactive: all other assays above

CCn1cc(C(=O)O)c(=O)c2cc(F)c(N3CCNCC3)nc21
not listed: [3] | [5] | [16] | [17]
inactive: all other assays above

Cn1c(=O)c2c(ncn2CC(=O)O)n(C)c1=O
not listed: [2] | [3] | [5] | [10] | [14] | [16] | [17] | [19]
inactive: all other assays above

CCCOCCOCCO
not listed: [3] | [5] | [7] | [8] | [14] | [17] | [18]
inactive: all other assays above

O=C(CCCCCCC(=O)Nc1ccccc1)NO
active: [14] 7.5 µM
not listed: [2] | [3] | [4] | [5] | [7] | [17]
inactive: all other assays above

CCOC(=O)[C@@H](C)Oc1ccc(Oc2nc3ccc(Cl)cc3o2)cc1
not listed: [2] | [3] | [4] | [17] | [19]
inactive: all other assays above

Cc1nc2ccccn2c(=O)c1CCN1CCC(C(=O)c2ccc(F)cc2)CC1
not listed: [7] | [10] | [13] | [15]
inactive: all other assays above

O=C(CS)OCCOC(=O)CS
not listed: [14] | [15]
inactive: all other assays above

CNC(=S)NC
active: [4] 17.4 µM | [6] 38.9 µM
not listed: [2] | [8] | [10] | [17] | [19]
inactive: all other assays above
